In PubChem BioAssay AID938 (National Center for Advancing Translational Sciences (NCATS), 2007) one finds activation and Potency data, which are given here for 96 molecules.

Each structure is given as a SMILES string. Values joined by “and” are separate entries in the source; they are usually repeats but may differ in a detail not shown here. Equal values may be shown once. Out of some 73,000 compounds screened, about 1,800 (2.5%) were called active. Where a call stands in place of a potency, no number is given. Inconclusive results (about 13%) are left out. The call rests on the fitted dose curve; in most records, active means well fitted activation curve with a large enough effect; inconclusive means small, poorly fitted or top-dose-only effect; inactive means no such curve, though single readings can be large or run the other way. For the sample, actives were picked, then their nearest neighbours and some compounds at random. More than one record can exist for a structure, and the calls need not agree.
Potency means the concentration at half of the fitted maximal effect.

This assay is described as follows: qHTS Assay for Agonists of the Thyroid Stimulating Hormone Receptor: Activators of Intracellular cAMP Concentrations in Parental HEK 293. Further: nearly all actives have a fitted effect of over 55% in size. To be noted: parental HEK293 CNG cAMP sensor, membrane potential fluorescence; series mostly up to 57.1 µM. In short, it runs like this: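 Parental HEK 293 cells stably expressing a cAMP-gated CNG channel were loaded with membrane potential dye containing 100 uM RO 20-1724 for 60 min. Compound added for 30 min; depolarization read as fluorescence intensity at 590 nm.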
In general terms: qHTS replaces the single test concentration by a dilution series.
As for `CO/N=C\[C@@H](C)[C@H](OCc1ccccc1)C(C)C`, the activation is -0.643% [at 11.4 µM] (inactive).

On to `COc1ccc(COC(=O)N/N=C2/C[C@@H](O)[C@@H](O)[C@@H]3[C@@H]4C(=O)N([C@@H](C)c5ccccc5)C(=O)[C@H]4CC[C@@H]23)cc1`, for which the activation was -0.62% [at 11.4 µM] (inactive).

For the molecule `O=S(=O)(NCC1CCCO1)c1ccc2ccccc2c1` (stereo unspecified), the Potency result is “inactive”.

On to `C=CCOc1ccc(/C=N/n2cncn2)cc1OC`, for which the Potency entry was “inactive”.

`Cc1ccc(-c2nnn(CC(=O)N(CCO)C(C(=O)NC(C)(C)C)c3ccncc3)n2)cc1` (stereo unspecified): the Potency result is “inactive”.

As to `CCCCn1c(CCCNC(=O)CC)nc2ccccc21`, the Potency entry is “inactive”.

Regarding `COc1ccc2[nH]c(=O)c(CN(CC3CCCO3)C(=O)Nc3ccccc3)cc2c1` (stereo unspecified), the Potency entry was “inactive”.

`CO[C@H]1COC(=O)[C@@H](C)NC(=O)C/C=C\[C@@H](C)[C@H](OC)COC(=O)C/C=C\[C@@H]1C`: the activation was 2.45% [at 11.4 µM] (inactive).

Consider `COc1ccc(C(=O)N2CCC3(CCCN(C(c4ccccc4)c4ccccc4)C3)CC2)cc1`, for which the Potency result is “inactive”.

Turning to `CO[C@H]1COC(=O)CCC[C@@H](C)[C@H](OC)COC(=O)[C@@H](C)NC(=O)C/C=C\[C@@H]1C`, the activation is 4.76% [at 11.4 µM] (inactive).

As for `CCN1CCCC1CNc1ncnc2c1[nH]c1ccc(F)cc12` (stereo unspecified), the Potency result is “inactive”.

In the case of `COc1ccc(CC(=O)Nc2c3c(nn2-c2cccc(Cl)c2)CS(=O)C3)cc1` (stereo unspecified), the Potency result was “inactive”.

In the case of `Cc1ccc(C)c(N2CCN(C(=O)CCc3nc4ccccc4[nH]3)CC2)c1`, the Potency entry is “inactive”.

`Cn1cccc1C(=O)N1CCC[C@@]2(CCN(Cc3nccs3)C2)C1`: the Potency result is “inactive”.

`CCCn1c(C)nc2c(NCCCCN(CC)CC)nc(C)nc21`: the Potency entry is “inactive”.

Consider `C[C@@H]1/C=C\CC(=O)OC[C@H]2O[C@@H](C=C[C@@H]2O)[C@H](C)/C=C\CC(=O)OC[C@H]2O[C@H]1C=C[C@@H]2O`, for which the activation is -6.65% [at 11.4 µM] (inactive).

In the case of `Cc1ccc(C(=O)Nc2ccccc2C(=O)NC2CCCCC2)cc1S(=O)(=O)N1CCOCC1`, the Potency is 15.8 µM (active).

Take `c1ccc(COc2nsnc2N2CCOCC2)cc1`: the Potency result was “inactive”.

`CC(C)(C)NC(=O)C(c1ccncc1)N(C(=O)CNC(=O)c1ccco1)c1ccc2c(c1)OCO2` (stereo unspecified): the Potency result was “inactive”.

In the case of `C(=C\c1ccccc1)/CSc1nnc(-c2cccnc2)n1Cc1ccco1`, the Potency was 15.8 µM (active).

Regarding `CC(=O)OCC1OC(C#Cc2ccccc2Cl)C=CC1OC(C)=O` (stereo unspecified), the activation is -0.512% [at 11.4 µM] (inactive).

For the molecule `Fc1ccc2nc(-c3ccccc3)nc(SCc3nnc(-c4ccccc4)o3)c2c1`, the Potency entry is “inactive”.

Consider `O=C(Nc1ccccc1N1CCN(C(=O)c2ccccc2)CC1)c1ccc2c(c1)OCO2`, for which the Potency entry is “inactive”.

Turning to `CCCC[C@@H]1C[C@H]1C(NC(=O)c1ccco1)c1ccc(C(=O)OC)cc1` (stereo partly specified), the Potency is 25.1 µM (active).

Turning to `CC1CCCCN1CC(=O)NCc1ccc2c(c1)OCO2` (stereo unspecified), the Potency result is “inactive”.

For `O=C(c1ccc([N+](=O)[O-])cc1)[C@@H](Br)[C@@H](Br)c1ccnc2ccccc12`, the activation is 8.13% [at 11.4 µM] (inactive).

On to `CNc1nc(-c2ccccc2OC)nc2ccccc12`, for which the Potency result was “inactive”.

In the case of `Cc1cc(C)n(-c2nc(SCC(=O)N3CCCC3)c3c4c(sc3n2)CCCC4)n1`, the Potency entry is “inactive”.

For the molecule `O=C(c1csnn1)N1CCC[C@@]2(CCN(c3cccc(-c4ccccc4)c3)C2)C1`, the Potency result is “inactive”.

Take `Cc1cccc(C)c1NC(=O)CCCSc1nnc(-c2ccco2)n1-c1ccccc1`: the Potency was 20 µM (active).

For `CO[C@@H]1COC(=O)[C@H](Cc2ccccc2)NC(=O)C/C=C\[C@@H](C)[C@H](OC)COC(=O)[C@@H](C)NC(=O)C/C=C\[C@H]1C`, the activation is 8.45% [at 11.4 µM] (inactive) and -4.16% [at 11.4 µM] (inactive).

On to `CC(=O)N1CCN(c2ccc(NCc3ccc(C(C)C)cc3)cc2)CC1`, for which the Potency is 3.98 µM (active).

For `CCCC(=O)Nc1ccccc1N1CCN(C(=O)c2ccccc2)CC1`, the Potency is 15.8 µM (active).

Turning to `c1ccc(-n2nnnc2N2CCOCC2)cc1`, the Potency entry was “inactive”.

Consider `CC(=O)c1nc(N2C(=O)C3CC=C(C)CC3C2=O)sc1C` (stereo unspecified), for which the Potency result is “inactive”.

`CC1CCCCN1CCCNC(=O)c1ccc(-n2c(=O)c(=O)[nH]c3ccccc32)cc1` (stereo unspecified): the Potency entry was “inactive”.

On to `CO[C@H]1COC(=O)[C@H](Cc2ccccc2)NC(=O)C/C=C\[C@@H](C)[C@H](OC)COC(=O)C/C=C\[C@@H]1C`, for which the activation was 25.1% [at 11.4 µM] (inactive).

For the molecule `Cc1cc(C)c2[nH]c(=O)c(C(c3nnnn3Cc3ccc4c(c3)OCO4)N3CCCC3)cc2c1` (stereo unspecified), the Potency entry was “inactive”.

On to `CC(C)(C)c1cc(CN2CCN(CCC#N)CC2)cc(C(C)(C)C)c1O`, for which the Potency is 7.94 µM (active).

Consider `CCOc1ccc2c(c1)cc(CN(C(=O)CC)C1CCCCC1)c1nnnn12`, for which the Potency is 20 µM (active).

Regarding `Cc1ccc2nc(S(=O)(=O)O)[nH]c2c1`, the Potency entry was “inactive”.

In the case of `Cc1noc(C)c1S(=O)(=O)N(CC(=O)Nc1ccc2c(c1)OCCO2)c1ccc(C(C)C)cc1`, the Potency result was “inactive”.

Regarding `CCCN(CCC)C(=O)C1c2ccccc2Oc2ccccc21`, the Potency is 12.6 µM (active).

In the case of `N#Cc1nc(COc2ccc(-c3ccccc3)cc2)oc1NCc1cccnc1`, the Potency entry is “inactive”.

Take `O=C(c1cccc(F)c1)N1CCC2(CCCN(Cc3ccncc3)C2)CC1`: the Potency entry is “inactive”.

As to `COc1ccc(-c2nc3cnc(N(C)C)nc3n(Cc3cccs3)c2=O)cc1`, the Potency result was “inactive”.

In the case of `Cc1ccc(C(=O)CSc2nc3ccccc3c(=O)n2N)o1`, the Potency entry is “inactive”.

As to `COc1ccc(-c2nnc(SCC(=O)c3ccco3)n2-c2ccccc2)cc1`, the Potency result is “inactive”.

Turning to `COCCn1c(C)cc(C(=O)CSc2ncnc3sc4c(c23)CCC4)c1C`, the Potency result was “inactive”.

For the molecule `S=c1c2[nH]cnc2ncn1CCSc1ncnc2nc[nH]c12`, the activation is -1.69% [at 11.4 µM] (inactive).

In the case of `COc1nc(OC)nc(N(C)CCO)n1`, the Potency entry is “inactive”.

In the case of `Cn1c(SCC(=O)c2cccs2)nnc1-c1ccco1`, the Potency result is “inactive”.

As to `COC(=O)c1ccccc1NC(=O)Cn1nc(C(F)(F)F)c2c1CCC2`, the Potency is 25.1 µM (active).

For `O=C(O)c1ccc(Cl)c(S(=O)(=O)Nc2ccccc2Cl)c1`, the Potency entry is “inactive”.

On to `O=C1[C@H]2[C@H]3[C@H](O)[C@H](O)C/C(=N/OCc4ccccc4)[C@H]3CC[C@@H]2C(=O)N1Cc1ccccc1`, for which the activation is -2.25% [at 11.4 µM] (inactive).

As for `NS(=O)(=O)c1cc(C(=O)O)c(Cl)c([N+](=O)[O-])c1Cl`, the activation was -3.67% [at 11.4 µM] (inactive).

In the case of `Fc1ccc(OCc2nn3c(Cn4nnc5ccccc54)nnc3s2)cc1`, the Potency entry was “inactive”.

On to `Oc1ccc2ccccc2c1C=NCc1c(O)ccc2ccccc12`, for which the activation was 1.97% [at 11.4 µM] (inactive).

`C[C@H]1CC[C@H](C(=O)O)N[C@@H]1c1ccc(C#Cc2ccccc2)cc1`: the activation is 0.689% [at 11.4 µM] (inactive).

Consider `COc1ccc(OC)c(C(=O)c2coc3ccc(O)c(CN4CCOCC4)c23)c1`, for which the Potency result is “inactive”.

For the molecule `Cc1ccc(C(c2nnnn2C(C)(C)C)N2CCc3ccccc3C2)cc1` (stereo unspecified), the Potency entry was “inactive”.

As for `O=C(CCSc1ccccc1)NCCSc1ccccn1`, the Potency result was “inactive”.

Regarding `CCC(=O)c1cc2c(cc1NC(=O)c1cccs1)OCCO2`, the Potency entry is “inactive”.

Turning to `CS(=O)(=O)N1CCN(C(=O)c2cc3ccccc3oc2=O)CC1`, the Potency result is “inactive”.

For `CCc1c(C)sc(NC(=O)OC)c1C(=O)N1CCOCC1`, the Potency entry was “inactive”.

Consider `COc1ccc(OC)c(C(=O)c2ccc(C(=O)O)cc2)c1`, for which the Potency entry is “inactive”.

Regarding `O=C(CSc1nnc(-c2ccoc2)o1)N1CCOCC1`, the Potency result was “inactive”.

For the molecule `CC(Sc1nc2ccccc2c(=O)n1Cc1ccco1)C(=O)c1ccccc1` (stereo unspecified), the Potency was 15.8 µM (active).

Take `COCCn1c(CN2CCC(Cc3ccccc3)CC2)nc2c1c(=O)n(C)c(=O)n2C`: the Potency entry was “inactive”.

Regarding `Cc1cccc2cc(CN(Cc3ccc4c(c3)OCO4)Cc3nnnn3C3CCCC3)c(=O)[nH]c12`, the Potency was 31.6 µM (active).

`CCC(C)(C)NC(=O)C(c1cccn1C)N(Cc1ccc(C)cc1)C(=O)Cn1nnc2ccccc21` (stereo unspecified): the Potency is 15.8 µM (active).

In the case of `CCOC(=O)c1cc2cc(-c3c(C(=O)OCC)oc4cc(O)cc(O)c4c3=O)ccc2o1`, the Potency result was “inactive”.

`COCCn1c(SCC(=O)Nc2cc(Cl)ccc2OC)nc2c(c1=O)SC(C)C2` (stereo unspecified): the Potency result is “inactive”.

With `CCC[C@@H]1C[C@@]1(CCC)[C@@H](NC(=O)c1ccccc1)c1ccc(C(=O)OC)cc1`, the Potency was 7.94 µM (active).

Regarding `CN1CCC2(CC1)NC(=O)NC2=O`, the Potency entry was “inactive”.

Take `O=C(O)COc1c(Cl)cc(Cl)c2cccnc12`: the activation is 14.2% [at 11.4 µM] (inactive).

Regarding `C=CCn1c(COc2ccccc2)nnc1SCC(=O)NCC(=O)OCC`, the Potency result was “inactive”.

For the molecule `COc1ccc(-c2nn3c(-c4ccccc4)nnc3s2)cc1OC`, the Potency entry was “inactive”.

In the case of `CSc1nnc(CNC(=O)c2ccccc2)n1-c1ccc(F)cc1`, the Potency result is “inactive”.

Consider `O=C(Nc1ccccc1N1CCN(c2ccccc2)CC1)c1cccc(F)c1`, for which the Potency was 3.98 µM (active).

In the case of `Cn1c(=O)c2c(nc(CN3CCOCC3)n2Cc2ccccc2)n(C)c1=O`, the Potency entry was “inactive”.

As for `COc1ccccc1C(=O)C(O)c1ccccc1OC` (stereo unspecified), the Potency result is “inactive”.

`CC(C)C(c1nnnn1C1CCCC1)N1CCN(c2ccccc2F)CC1` (stereo unspecified): the Potency is 15.8 µM (active).

Turning to `CCC(c1nnnn1Cc1ccco1)N(CCc1ccccc1)Cc1cc2cccc(C)c2[nH]c1=O` (stereo unspecified), the Potency is 12.6 µM (active).

Turning to `CC(C)CO/N=C1/C[C@@H](O)[C@@H](O)[C@@H]2[C@@H]3C(=O)N(C[C@@H]4CCCO4)C(=O)[C@H]3CC[C@@H]12`, the activation is 4.27% [at 11.4 µM] (inactive).

In the case of `CN(C)c1ccc(NC(=O)c2ccncc2)c2ccccc12`, the Potency entry was “inactive”.

Regarding `Cc1ccc(/C(=C/CN2CCCC2)c2ccccn2)cc1`, the Potency entry was “inactive and 25.1 µM (active)”.

As to `N#Cc1nc(-c2ccc(OCc3ccccc3)cc2)oc1NCCCN1CCOCC1`, the Potency result was “inactive”.

As for `CCC(=O)Nc1ccccc1N1CCN(S(C)(=O)=O)CC1`, the Potency entry is “inactive”.

For `Cc1ccccc1-c1nc(N(C)Cc2ccco2)c2ccccc2n1`, the Potency is 25.1 µM (active).

Turning to `CC(=O)N1CCC2(CCCN(Cc3ccc(C#N)cc3)C2)CC1`, the Potency result was “inactive”.

Consider `Cn1c2c(c(=O)n(C)c1=O)CN(Cc1ccco1)CN2`, for which the Potency result was “inactive”.

For `Cc1cc(C)c(C#N)c(SCc2ccccc2C(=O)O)n1`, the Potency entry was “inactive”.

Consider `COc1ccccc1Oc1ccc(S(=O)(=O)Nc2cccnc2)cc1`, for which the Potency entry is “inactive”.

Take `COc1ccc(CN2CC(C(=O)NCCN3CCN(c4ccccc4F)CC3)CC2=O)cc1` (stereo unspecified): the Potency result is “inactive”.

Take `O=C(Nc1cccnc1)c1ccc2c(c1)OCO2`: the Potency entry is “inactive”.
